An excerpt weighted towards active compounds, which were near 3.4% of everything screened.
JMJD2E inh – qHTS Assay for Inhibitors of Human Jumonji Domain Containing 2E (JMJD2E); Lysine-specific demethylase 4E (Homo sapiens), B2RXH2; JMJD2E catalytic domain, FDH-coupled NADH fluorescence (FDH is formaldehyde dehydrogenase); Potency, µM (top dose mostly 57.1 µM), actives largely listed as inhibitors; actives 1.6% (n = 230,000); active = well fitted inhibition curve with a large enough effect, not every such curve was filed as active; inconclusive = small, poorly fitted or top-dose-only effect, or another doubt; inactive = no such curve, though single readings can be large or run the other way; also: nearly all actives have a fitted effect of over 50% in size
Target sequence (B2RXH2 1-337 limits assumed): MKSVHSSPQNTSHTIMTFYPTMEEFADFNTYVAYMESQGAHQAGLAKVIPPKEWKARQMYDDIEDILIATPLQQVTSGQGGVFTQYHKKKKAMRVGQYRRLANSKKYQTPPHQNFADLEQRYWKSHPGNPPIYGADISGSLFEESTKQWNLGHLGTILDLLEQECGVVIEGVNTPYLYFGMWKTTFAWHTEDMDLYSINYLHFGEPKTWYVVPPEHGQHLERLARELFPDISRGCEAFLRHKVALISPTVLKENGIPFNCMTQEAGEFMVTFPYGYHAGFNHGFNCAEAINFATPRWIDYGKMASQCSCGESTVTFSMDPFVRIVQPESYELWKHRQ
Tau ThT inhib – qHTS for Inhibitors of Tau Fibril Formation, Thioflavin T Binding | recombinant tau K18 P301L, heparin-induced fibrillization, ThT fluorescence | actives 2.1% (n = 270,000) | Potency, µM (titrated, usually from 57.4 µM), most hits filed as inhibitors; also: nearly all actives have a fitted effect of over 55% in size
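K18 P301L tau (15 uM + 0.24 uM Alexa 594-tagged), heparin 20 uM, NaOAc pH 7, 6 h 37 C; ThT 30 uM, 1 h RT, ex 450/em 510 nm.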
Tau fluor counter – Counterscreen qHTS for Inhibitors of Tau Fibril Formation, Fluorescence Polarization | tau K18 P301L (four-repeat tau fragment) Alexa594 fluorescence, heparin fibrillization | Potency, µM (titrated, usually from 57.7 µM) | actives 0.93% (n = 280,000) | AID 1463, 2008; also: nearly all actives have a fitted effect of over 55% in size
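Human K18 P301L tau (15 uM unlabeled plus 0.24 uM Alexa 594-labeled, final) in 100 mM sodium acetate pH 7 was mixed with compound and 20 uM heparin and incubated 6 hr at 37 C.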
Tau FP inhib – qHTS for Inhibitors of Tau Fibril Formation, Fluorescence Polarization | Microtubule-associated protein tau (Homo sapiens), P10636 | K18 P301L tau heparin fibrillization, Alexa594 FP, 6 h | Potency, µM (top dose mostly 57.7 µM), hits mostly inhibitors | actives 0.39% (n = 280,000) | AID 1468, 2008; also: nearly all actives have a fitted effect of over 55% in size
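Steps: dispense K18 P301L tau (15 uM plus 0.24 uM Alexa 594 tracer, final) in pH 7 sodium acetate; add compound; add heparin (20 uM final); incubate 6 hr, 37 C; add ThT (30 uM final); after 1 hr ambient, read FP.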
RGS12 GoLoco inh – qHTS Assay for Inhibitors of RGS12 GoLoco Motif Activity (Red Fluorophore). Gai1:RGS12 GoLoco peptide FP, rhodamine, 10 min. Potency, µM (series often up to 61.6 µM), actives largely listed as inhibitors. AID 880, 2007. Guanine nucleotide-binding protein G(i) subunit alpha-1 (Homo sapiens), P63096. actives 0.44% (n = 230,000); active = well fitted inhibition curve with a large enough effect, not every such curve was filed as active; inactive = no such curve, though single readings can be large or run the other way; also: nearly all actives have a fitted effect of over 30% in size
Target sequence (P63096 whole entry, looked up): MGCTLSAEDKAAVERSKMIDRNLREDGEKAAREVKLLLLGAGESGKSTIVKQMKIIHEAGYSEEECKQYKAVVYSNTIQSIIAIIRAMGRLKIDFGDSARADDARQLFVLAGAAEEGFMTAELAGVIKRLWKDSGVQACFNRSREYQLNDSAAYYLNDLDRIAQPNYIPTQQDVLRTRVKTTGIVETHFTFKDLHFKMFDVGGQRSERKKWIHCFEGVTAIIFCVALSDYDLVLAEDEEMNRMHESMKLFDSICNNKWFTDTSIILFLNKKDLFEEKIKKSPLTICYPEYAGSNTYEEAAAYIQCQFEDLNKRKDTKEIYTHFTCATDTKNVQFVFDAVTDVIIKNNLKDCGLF
Numbers stand for hits; ! = not active in a repeat; [ ] = remark or other dose. Unless noted, calls follow the shape of the dose curve; as a rule, active = well fitted curve in the direction sought with a large enough effect; inconclusive = small, poorly fitted or top-dose-only effect, or another doubt; inactive = no such curve, though single readings can be large; an effect the other way counts as inactive or inconclusive.

How did O=C(OC1Cc2c(O)cc(O)cc2OC1c1cc(O)c(O)c(O)c1-c1c(C2Oc3cc(O)cc(O)c3CC2O)cc(O)c(O)c1O)c1cc(O)c(O)c(O)c1 (centres undefined) do in these assays?
JMJD2E inh: 8.91µM; Tau ThT inhib: 17.8µM; Tau fluor counter: 12.6µM[quencher]; Tau FP inhib: inconclusive; RGS12 GoLoco inh: inactive

Results for COc1ccc(NS(=O)(=O)c2ccc3[nH]c(=O)ccc3c2)cc1OC ?
Tau ThT inhib: inconclusive; Tau fluor counter: 8.9µM[quencher]; Tau FP inhib: inactive

Results for COCc1cc(C)nc(OCC(=O)N/N=C/c2ccc(O)cc2O)c1C#N ?
JMJD2E inh: 25µM; Tau ThT inhib: inactive; Tau fluor counter: inactive; Tau FP inhib: inactive; RGS12 GoLoco inh: inactive

What do the screens show for `CN(C)c1ccc(CNC(=O)CN(C)S(=O)(=O)c2ccc3c(c2)c(=O)n(C)c(=O)n3C)cc1`?
Tau ThT inhib: inactive; Tau fluor counter: inactive; Tau FP inhib: inactive

How did CCOc1ccc(Cn2c(CNS(=O)(=O)c3cccs3)nc3cccnc32)cc1 do in these assays?
Tau ThT inhib: inactive; Tau fluor counter: inactive; Tau FP inhib: inactive

How did Cc1ccc(C)c(CN2C(=O)c3ccccc3S(=O)(=O)c3ccc(C(=O)N(C)C4CCCCC4)cc32)c1 do in these assays?
Tau ThT inhib: inactive; Tau fluor counter: inactive; Tau FP inhib: inactive

How did COC(=O)/C(=C1/Oc2ccc(C(C)(C)C)cc2S1)C(F)(F)F do in these assays?
JMJD2E inh: inactive; Tau ThT inhib: inactive; Tau fluor counter: inactive; Tau FP inhib: inactive; RGS12 GoLoco inh: inactive

What do the screens show for `CCOC(=O)c1ccc(NC(=O)CN2c3ccccc3S(=O)(=O)c3ccccc32)cc1`?
Tau ThT inhib: inactive; Tau fluor counter: inconclusive; Tau FP inhib: inconclusive

Results for CCOC(=O)c1sc2nc(-c3ccccc3)ccc2c1N ?
JMJD2E inh: inconclusive; Tau ThT inhib: inactive; Tau fluor counter: inactive; Tau FP inhib: inactive; RGS12 GoLoco inh: inactive

What do the screens show for `COC(=O)c1cc(N=Nc2sc(N)nc2C)cc(C(=O)OC)c1`?
JMJD2E inh: inactive; Tau ThT inhib: 16µM; Tau fluor counter: inconclusive; Tau FP inhib: inactive; RGS12 GoLoco inh: inactive

What do the screens show for `CC(C)c1ccc2oc(-c3ccc(Cl)c(NC(=O)c4cccs4)c3)nc2c1`?
Tau ThT inhib: inactive; Tau fluor counter: inactive; Tau FP inhib: inconclusive

How did Cc1oc2ccc(O)c(CN3CCCC3)c2c1C(=O)Nc1cccc(Cl)c1C do in these assays?
Tau ThT inhib: inactive; Tau fluor counter: inactive; Tau FP inhib: inactive

What do the screens show for `Cc1ccc(CNC(=O)C2CCN(C(=O)N3CC(C)Oc4ccc(Cl)cc43)CC2)cc1` (centres undefined)?
Tau ThT inhib: inconclusive; Tau fluor counter: inconclusive; Tau FP inhib: inactive

Results for Nc1ccc2nc(SCC(=O)Nc3ccc(N4CCOCC4)c(Cl)c3)sc2c1 ?
JMJD2E inh: inactive; Tau ThT inhib: inconclusive; Tau fluor counter: inconclusive; Tau FP inhib: inactive; RGS12 GoLoco inh: inactive

What do the screens show for `NC(=O)c1cccc(N=Cc2cc(Cl)cc(Cl)c2O)c1`?
JMJD2E inh: inactive; Tau ThT inhib: inactive; Tau fluor counter: inactive; Tau FP inhib: inactive; RGS12 GoLoco inh: inactive

What do the screens show for `COc1ccc(O)c(/C=c2/sc3nc4cc(C)c(C)cc4n3c2=O)c1`?
JMJD2E inh: inactive; Tau ThT inhib: 22µM; Tau fluor counter: inconclusive; Tau FP inhib: inconclusive; RGS12 GoLoco inh: inactive

Results for CCNc1nc(N)c(C(=O)c2ccc(Cl)s2)s1 ?
JMJD2E inh: inactive; Tau ThT inhib: 13µM; Tau fluor counter: inconclusive; Tau FP inhib: inactive; RGS12 GoLoco inh: inactive

How did CC(=O)n1cc(N(C(=O)CCl)c2ccc(Cl)cc2)c2ccccc21 do in these assays?
JMJD2E inh: inconclusive; Tau ThT inhib: 28.2µM; Tau fluor counter: inactive; Tau FP inhib: inactive; RGS12 GoLoco inh: inactive

Results for O=c1c2cnn(-c3ccc(Cl)cc3)c2ncn1Cc1cccc(C(F)(F)F)c1 ?
Tau ThT inhib: inactive; Tau fluor counter: inactive; Tau FP inhib: inactive

Results for COc1ccc(CCNC(=O)c2cc(=O)c3cc(C)c(C)cc3o2)cc1OC ?
Tau ThT inhib: inactive; Tau fluor counter: inactive; Tau FP inhib: inactive

What do the screens show for `Nc1ccc(O)c(-c2nc3ccccc3s2)c1`?
JMJD2E inh: inconclusive; Tau ThT inhib: 10µM; Tau fluor counter: inconclusive; Tau FP inhib: inconclusive; RGS12 GoLoco inh: inactive

What do the screens show for `CCOCCCNC(=O)Nc1cc(C(=O)NCc2ccc(C(C)C)cc2)ccc1N1CCCC1`?
Tau ThT inhib: inactive; Tau fluor counter: inactive; Tau FP inhib: inactive

What do the screens show for `COc1ccnc(CSC(N)=Nc2cccc(C(F)(F)F)c2)c1`?
JMJD2E inh: inconclusive; Tau ThT inhib: 17.8µM; Tau fluor counter: inconclusive; Tau FP inhib: inconclusive; RGS12 GoLoco inh: inactive

What do the screens show for `O=C(CCc1ccc(S(=O)(=O)N2CCOCC2)cc1)N/N=C/c1ccc(O)c(O)c1O`?
JMJD2E inh: 10µM; Tau ThT inhib: 25.1µM; Tau fluor counter: inactive; Tau FP inhib: inconclusive; RGS12 GoLoco inh: inactive

What do the screens show for `Cc1nc2c(C(=O)NCCC(C)C)cnn2c(C)c1Cc1c(F)cccc1Cl`?
Tau ThT inhib: inactive; Tau fluor counter: inactive; Tau FP inhib: inactive

Results for Cc1cc(N/N=C/c2c[nH]c3ccccc23)c2ccccc2n1 ?
JMJD2E inh: inconclusive; Tau ThT inhib: inactive; Tau fluor counter: inactive; Tau FP inhib: inactive; RGS12 GoLoco inh: inactive

What do the screens show for `Cc1ccc(Cn2c(C(=O)O)c(CNCc3ccc(OC(C)C)cc3)c3ccc(C)cc32)cc1`?
Tau ThT inhib: inactive; Tau fluor counter: inactive; Tau FP inhib: inactive

How did COCc1cc(C)nc(OCC(=O)N/N=C/c2cccc(OC)c2)c1C#N do in these assays?
JMJD2E inh: inconclusive; Tau ThT inhib: inactive; Tau fluor counter: inactive; Tau FP inhib: inactive; RGS12 GoLoco inh: inactive

What do the screens show for `Cc1cc(C)c(S(=O)(=O)Nc2cc(SCC(=O)O)c(O)c3ccccc23)cc1C`?
JMJD2E inh: 28µM; Tau ThT inhib: 13µM; Tau fluor counter: inconclusive; Tau FP inhib: 25µM; RGS12 GoLoco inh: inactive

Compound activity: PubChem, National Center for Advancing Translational Sciences (NCATS)
